FBPA Giardia inh: blocks Giardia fructose-bisphosphate aldolase activity | purified Giardia FBPA | Potency, µM (doses to about 59.6 µM), for inactives: at the highest dose activity, negative = inhibition, actives largely listed as inhibitors | 290,000 compounds, 0.71% hits; note: nearly all actives have a fitted effect of over 55% in size
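40 nM FBPA preincubated 10 min at RT with compound (up to 57.5 uM final), then substrate plus GAPDH/TPI/NAD/arsenate coupling and diaphorase/resazurin added. Fluorescence read after 20 min at RT, 525/598 nm.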
Sm TGR inh: blocks Schistosoma mansoni thioredoxin glutathione reductase; Potency, µM (series often up to 114 µM), inactives show at the top dose activity change, negative = inhibition, usual class: inhibitors; AID 485364; 360,000 compounds, 3% hits; Q962Y6; purified TGR, DTNB reduction, TNB absorbance 405 nm; note: nearly all actives have a fitted effect of over 60% in size
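TGR 20 nM + NADPH 100 uM (dispensed conc.), cpd preinc 15 min RT; start with NADPH (500 uM addition) then DTNB (15 mM addition). Kinetic TNB absorbance, 405 nm filter. Four-parameter Hill fit across titration.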
LmPK inhibitor: inhibitors of Leishmania mexicana pyruvate kinase. 290,000 compounds, 0.37% hits. Potency, µM (highest dose often 57.5 µM), for the others: at the highest dose activity change, negative = inhibition, hits mostly inhibitors. purified LmPK, Kinase-Glo ATP luminescence, 1 h. Q27686
Target sequence (Q27686 whole entry, looked up): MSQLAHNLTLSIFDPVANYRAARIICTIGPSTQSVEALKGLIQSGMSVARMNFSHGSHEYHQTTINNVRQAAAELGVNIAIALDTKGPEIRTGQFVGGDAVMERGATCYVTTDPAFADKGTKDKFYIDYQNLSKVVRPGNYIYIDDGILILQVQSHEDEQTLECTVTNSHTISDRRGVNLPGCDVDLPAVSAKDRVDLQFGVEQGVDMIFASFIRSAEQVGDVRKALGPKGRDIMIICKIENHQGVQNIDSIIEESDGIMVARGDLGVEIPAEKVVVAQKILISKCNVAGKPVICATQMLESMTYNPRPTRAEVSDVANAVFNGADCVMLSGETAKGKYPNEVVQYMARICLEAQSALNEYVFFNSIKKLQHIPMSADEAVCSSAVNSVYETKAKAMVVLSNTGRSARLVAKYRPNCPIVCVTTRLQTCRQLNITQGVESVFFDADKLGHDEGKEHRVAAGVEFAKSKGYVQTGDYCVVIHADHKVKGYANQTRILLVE
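In 50 mM imidazole pH 7.2 with 7 mM MgCl2, LmPK (0.1 nM) turned over PEP (0.5 mM) and ADP (0.1 mM) for 1 h at room temperature. Luciferase read-out of ATP.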
Tb PYK inh: blocks Trypanosoma brucei pyruvate kinase; TbPYK enzyme, Kinase-Glo Plus ATP luminescence, 45 min; Q57TT1; 410,000 compounds, 0.12% hits; Potency, µM (series often up to 76.8 µM), for inactives: at the top dose activity, negative = inhibition, most hits filed as inhibitors; AID 624173; note: nearly all actives have a fitted effect of over 50% in size
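Enzyme and substrate buffer are dispensed first and compound is pin-transferred. ADP at 130 uM final then starts the reaction, which runs 45 min at room temperature. Detection reagent is added for 10 min before luminescence is imaged.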
RE007 growth inh: less growth of the S. pombe RE007 Vpr strain | S. pombe RE007 Vpr strain, BacTiter-Glo ATP luminescence, 24 h | Potency, µM (series often up to 92.2 µM), inactives show at the top dose activity change, negative = less growth, most hits filed as inhibitors | 360,000 compounds, 0.21% hits; active = well fitted falling curve with a large enough effect; inconclusive = small, poorly fitted or top-dose-only effect; inactive = no such curve, though single readings can be large or run the other way; note: nearly all actives have a fitted effect of over 50% in size
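Fission yeast strain RE007, carrying one chromosomally integrated HIV-1 vpr copy, was seeded at OD 0.01 in PMG+AL medium with 23 nL pinned compound. After 24 h at 30 °C and 99% humidity, viability was read by BacTiter-Glo luminescence.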
An asterisk follows results filed as active; ? = inconclusive; . = no result shown; [ ] = remark or other dose. Rows were chosen to be rich in hits. Some 3.3% of all compounds tested hit in one or more screens of this group. Unless noted, calls come from the whole dose curve; as a rule, active = well fitted curve in the direction sought with a large enough effect; inconclusive = small, poorly fitted or top-dose-only effect, or another doubt; inactive = no such curve, though single readings can be large; an effect the other way counts as inactive or inconclusive. % is set by controls: 0 for no effect and ±100 for the full control effect; potency is the fitted concentration of half-maximal effect.

SMILES	FBPA Giardia inh	Sm TGR inh	LmPK inhibitor	Tb PYK inh	RE007 growth inh
Cc1ccc(C)c(S(=O)(=O)Nc2ccc(O)c(Sc3ncn[nH]3)c2)c1	?	50µM*	0%	-12%	-1%
Cc1ccc(S(=O)(=O)c2nc(S(=O)(=O)c3ccc(C)cc3)c(NCc3ccco3)s2)cc1	.	-34%	0%	-8%	-8%
COc1ccc(-c2nn(C)c3sc(C(=O)N4CCN(c5cccc(C)c5C)CC4)cc23)cc1OC	.	25µM*	.	-5%	.
NC(=O)c1cc(N)ccc1N1CCCCC1	4%	2%	-3%[11.5 µM]	0%	-1%
O=c1[nH]c(=O)n(Cc2ccccc2)c(O)c1C=Nc1ccc(CN2CCOCC2)cc1	-4%	35µM*	2%	-1%	-1%
CSc1ccc(CCNC(=O)c2ccc3c(Cl)c4c(nc3c2)CCCC4)cc1	.	2%	.	-1%	.
CCOC(=O)COn1c(=O)c(-c2ccc(F)cc2)[n+]([O-])c2ccccc21	?	89µM*	3%	0%	-7%
COc1ccc(N2CC(NC(=O)c3ccc(OC(C)C)cc3)CC2=O)cc1 (configuration not stated)	.	12%	.	-3%	.
CCn1c(SCC(=O)c2ccccc2)nnc1-c1cnccn1	?	-12%	-2%	-25%	0%
CCCC(=O)OCCNc1cc(Sc2nc3ccccc3[nH]2)c2nonc2c1[N+](=O)[O-]	?	0.5µM*	1%	-20%	-5%
CCN(CC)S(=O)(=O)c1ccc(Cl)c(NC(=O)COC(=O)c2nc3nc(C)cc(C)n3n2)c1	.	.	.	1%	0%
COc1ccc(OC)c(-n2cnc3cc(C(=O)NC4CCCCCC4)ccc32)c1	.	4%	.	-5%	.
CCn1c(C)cc(/C=C2\NC(=O)N(CC(=O)Nc3cccc(C)c3)C2=O)c1C	-28%	-33%	4%	0%	-4%
CCN(CC)CCCN=Cc1c(O)n(CCc2ccc(F)cc2)c(=O)[nH]c1=O	2%	8%	8%	-2%	7%
c1cn2c(Nc3ccc4c(c3)OCCO4)c(-c3ccc(N4CCOCC4)cc3)nc2cn1	-7%	3%	-8%	7%	-3%
O=C(Nc1ccc(N2CCOCC2)nc1N1CCOCC1)c1cccc(C(F)(F)F)c1	-16%	7%	6%	-8%	4%
COc1cccc(NC(=O)c2sc(Cl)nc2C)c1	4%	-18%	-1%	5%	-3%
Cc1[nH][nH]c(=O)c1C(c1c(C)[nH][nH]c1=O)c1cn(Cc2cccc3ccccc23)c2ccccc12	?	-10%	1%	3%	-7%
Cc1nc(-c2ccc(NC(=O)c3ccccc3)cc2)cs1	-2%	-10%	6%	?	45µM*
Cc1nnc(N/N=C/c2cc(C)n(-c3ccc(F)cc3)c2C)n1N	10µM*	-30%	3%	0%	0%
CSc1ccc(C(=O)C2CCCN(C(=O)c3cccnc3SC)C2)cc1 (configuration not stated)	0%	5%	6%	-6%	9%
O=C1/C(=C/c2ccc(O)cc2)COc2ccccc21	6%	?	-9%	?	?
O=C(NC1CCCCC1)c1cnn2c(C(F)(F)F)cc(-c3ccco3)nc12	0%	0%	-2%	-8%	3%
CCN1C(=O)[C@H]2[C@@H](c3ccc(-c4ccc5c(c4)OCO5)c(OC)c3)N[C@@](CC(C)C)(C(=O)OC)[C@H]2C1=O	.	50µM*	.	-1%	-6%
CCOC(=O)CNC(=O)CNC(=O)c1ccc(OC(C)C)cc1	5%	7%	0%	-1%	23%
SMILES	FBPA Giardia inh	Sm TGR inh	LmPK inhibitor	Tb PYK inh	RE007 growth inh
O=S(=O)(Nc1cc(O)cc2cccnc12)c1ccc(Br)s1	3.2µM*	.	.	.	.
CS(=O)(=O)c1ccc(S(=O)CC(=O)Oc2ccc(Cl)cc2)c([N+](=O)[O-])c1 (configuration not stated)	-27%	1.6µM*	10%	-2%	-4%
Cc1cc(SCNC(=O)c2ccccc2)nc(C(C)C)n1	-5%	11µM*	15%	7%	6%
C/C=C\C=C/C(=O)Nc1cccc(C2=NOC3(C2)C[C@@H](C(N)=O)N(C(=O)CCCCC)C3)c1 (some centres not stated)	-9%	2.5µM*	3%	?	-10%
COc1ccc(N2CCN(CC(=O)c3ccc(Cl)cc3)CC2)cc1	-17%	11µM*	-1%	-12%	1%
CC(C)(C)OC(=O)N1CCN(c2ccc(NC(=O)Cn3nnc(-c4ccccc4)n3)cc2)CC1	1%	-22%	4%	4%	7%
CCOC(=O)CN(C(=O)Cn1nnc(-c2ccc(C)cc2)n1)C(CC)C(=O)NC1CCCC1 (configuration not stated)	0%	10%	11%	-9%	-11%
COc1ccc2c(CCN)c[nH]c2c1	-16%	3%	-4%	-9%	0%
O=C(c1cnn2c(C(F)(F)F)cc(-c3ccco3)nc12)N1CCc2ccccc2C1	-5%	13µM*	1%	-1%	15%
O=[N+]([O-])C(=C1Nc2ccccc2N1)/C(Cl)=C(/Cl)Br	0%	6.3µM*	-3%	-17%	25%
CCCCC1=CC2=CC(=O)C(C)(OC(=O)c3cnc4ccccc4n3)C(=O)C2=CO1 (configuration not stated)	0%	35µM*	-1%	.	.
C/C(CC(=O)Nc1ccc(N(C)C)cc1)=N\NC(=O)c1ccccc1O	-23%	45µM*	6%	-2%	-19%
CCc1nnc(NS(=O)(=O)c2ccc(NC(=O)COc3ccc(Cl)c(C)c3)cc2)s1	9%	-5%	1%	-4%	-7%
CCOC(=O)CNC(=O)Nc1cc(C(=O)NCc2cccc(F)c2)ccc1N1CCCC1	.	-3%	.	5%	.
O=C(CSc1nc2nc(-c3cccs3)cc(C(F)(F)F)c2c(=O)[nH]1)C(F)(F)F	?	3.5µM*	-1%	-4%	10%
CC1=CN2C(=N)/C(=C/c3ccc([N+](=O)[O-])o3)C(=O)N=C2S1	?	3.5µM*	-2%	-30%	32µM*
CCOC(=O)c1cc(=O)n2nc(-c3ccccc3F)nc2s1	2%	10µM*	3%	-10%	-8%
CS(=O)(=O)c1ccc(C(=O)OCc2nnc(-c3ccccc3)o2)cc1[N+](=O)[O-]	-1%	1.4µM*	2%	5%	33%
Cc1ccc(Sc2cc(NCCCO)c([N+](=O)[O-])c3nonc23)cc1	?	3.5µM*	4%	-17%	2%
CC(c1ccccc1)n1c(-c2ccc(C(C)(C)C)cc2)n[nH]c1=S (configuration not stated)	12%	-3%	-18%	-19%	9%
CN(C)c1ncc(C(=O)NCc2ccc(Cl)cc2)cn1	.	1%	.	1%	.
Oc1ccc(N=Nc2ccccc2)o1	-2%	3.2µM*	-17%	-5%	?

Screening data deposited in PubChem by National Center for Advancing Translational Sciences (NCATS).
